Screens (PubChem BioAssay)
An excerpt weighted towards active compounds, which were near 3.7% of everything screened.
Mtb UGM inh – Mtb UDP-galactopyranose mutase inhibition; P9WIQ1; purified UGM, fluorescence polarization probe displacement; inhibition, % at 10 µM; 320,000 tested, 0.06% active; in the data active means inhibition above about 10%, passing the limit was not always enough
Target sequence (P9WIQ1 whole entry, looked up): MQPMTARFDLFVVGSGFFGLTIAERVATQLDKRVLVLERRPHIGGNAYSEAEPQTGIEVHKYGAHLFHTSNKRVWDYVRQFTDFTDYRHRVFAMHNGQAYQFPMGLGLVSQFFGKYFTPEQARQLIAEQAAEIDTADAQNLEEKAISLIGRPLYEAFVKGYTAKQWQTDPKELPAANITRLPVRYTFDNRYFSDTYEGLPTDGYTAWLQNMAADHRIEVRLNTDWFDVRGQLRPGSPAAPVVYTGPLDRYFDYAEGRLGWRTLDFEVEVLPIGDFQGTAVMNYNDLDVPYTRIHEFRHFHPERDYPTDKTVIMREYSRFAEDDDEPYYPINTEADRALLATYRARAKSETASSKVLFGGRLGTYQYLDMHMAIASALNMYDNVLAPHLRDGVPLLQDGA
FadD28 FP inh – M. tuberculosis FadD28 bisubstrate binding inhibition | FadD28 bisubstrate probe binding, fluorescence polarization | inhibition, % at 12.5 µM | 360,000 tested, 0.22% active | AID 588549; in the data active means inhibition above about 8.5%, passing the limit was not always enough
Mtb betalactam – beta-lactam sensitization of Mtb H37Rv; inhibition, % at 25 µM; M. tuberculosis H37Rv growth with meropenem, percent inhibition; 330,000 tested, 0.27% active; call rule not given here;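 further: growth measured after seven days incubation then overnight dye step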
Rv3671c protease – Rv3671c (M. tuberculosis) protease inhibition; AID 2606; P9WHR9; inhibition, % at 5.96 µM; 320,000 tested, 0.048% active; in the data active means inhibition above about 38%;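 further: extracellular domain of Rv3671c used as enzyme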
GDH-TPI counter – inhibits GDH-TPI coupling enzymes, artifact for Mtb FBA screen; GDH-TPI coupled enzyme counterscreen, NADH absorbance; 360,000 tested, 1.2% active; AID 588335; inhibition, % at 4.8 µM; in the data active means inhibition above about 30%
FBA Mtb inh – inhibitors of M. tuberculosis fructose-bisphosphate aldolase. 360,000 tested, 2.3% active. purified M. tuberculosis FBA, fluorescence read-out. inhibition, % at 1 µM. P9WQA3; in the data active means inhibition above about 27%
Large screens that a line does not name were inactive.

COc1cc([N+](=O)[O-])ccc1NC(=S)NNC(=O)c1ccc2c(c1)OCO2	FadD28 FP inh inconclusive
COc1ccc(C(=O)NCCCOC(C)C)cc1OC1CCN(C(C)=O)CC1	none
COc1ccc2c(COC(=O)c3cccc(S(=O)(=O)NCC(C)C)c3)cc(=O)oc2c1	FBA Mtb inh 42
O=C(Nc1ccc(F)c(Cl)c1)Nc1nnc([C@@H]2O[C@H](CO)[C@@H](O)[C@H]2O)s1	none (no result: Mtb UGM inh, Mtb betalactam, Rv3671c protease)
C=CCNC(=S)N1N=C(c2ccco2)CC1c1ccco1 (configuration not stated)	none (no result: Mtb UGM inh, Mtb betalactam, Rv3671c protease)
CCOC(=O)c1c(-c2ccccc2)cn2ccccc12	FBA Mtb inh 168.2
COc1ccc(C(C[N+](=O)[O-])c2c(-c3ccccc3)cc3ccccn23)cc1OC (configuration not stated)	none
CC(=O)C1=C(O)C(=CC=Cc2ccccc2)OC1=O	GDH-TPI counter 31.0 (no result: Mtb UGM inh, Mtb betalactam, Rv3671c protease)
Cc1ccc(S(=O)(=O)N2CCN(C(=O)COC(=O)c3ccccc3OC(F)F)CC2)c(C)c1	none (no result: Mtb UGM inh, Mtb betalactam, Rv3671c protease)
CC1CCCCN1Cc1ccc(-c2nnn(CC(=O)NC3CCCCC3)n2)cc1 (configuration not stated)	GDH-TPI counter 62.1
Cc1ccc(/C=N/Nc2cn[nH]c(=O)n2)o1	GDH-TPI counter 33
Fc1ccc(COc2ccc(C(=S)N3CCCC3)cc2)cc1	none
CCOc1cc(C2C3=C(CCCC3=O)N(CC(=O)O)C3=C2C(=O)CCC3)ccc1OC	none
CCCCOc1ccc(/C=N/NC(=S)Nc2cc(C)ccc2C)cc1	GDH-TPI counter 40.2
Cc1ccc(-c2cn3cccnc3n2)cc1NC(=O)c1c(-c2ccccc2Cl)noc1C	FBA Mtb inh active
Cc1[nH]n(-c2nc(-c3ccc(Cl)cc3)cs2)c(=O)c1N=Nc1ccc(O)cc1	none
CCOC(=O)CC(c1ccc(N)cc1)n1c(C)ccc1C (configuration not stated)	none
CC(=O)c1ccc(S(=O)(=O)N2CCN(CCOc3ccccc3)CC2)cc1	none
CCOC(=O)CC(NC(=O)Cc1cccs1)c1ccccc1Cl (configuration not stated)	none
CC(C)n1c(O)c(N=Nc2ccc(Cl)c(C(=O)O)c2)c2ccccc21	FadD28 FP inh 11.3
CN1c2ccccc2C(O)=C(C(=S)Nc2ccc(Cl)cc2)S1(=O)=O	FadD28 FP inh inconclusive, GDH-TPI counter 48
O=C(O)COc1ccc(/C=C/c2ccc3cccc([N+](=O)[O-])c3n2)cc1	none (no result: Mtb UGM inh)
COc1cccc(Oc2c(C)oc3c(CN4CCOCC4)c(O)ccc3c2=O)c1	FBA Mtb inh 142 (no result: Mtb UGM inh, Mtb betalactam, Rv3671c protease)
COc1ccc(/C=N/n2c(=O)[nH]c3c([nH]c4ccc(F)cc43)c2=O)cc1CN1CCCCC1	FBA Mtb inh 82
COc1ccccc1-c1coc2c(CN3CCCC(C)C3)c(O)ccc2c1=O (configuration not stated)	FBA Mtb inh active
Cc1cccc(/C=N/n2c(C3CCCCC3)n[nH]c2=S)c1	FadD28 FP inh 10.6
CCCNC(=O)C1(C)CCN(Cc2cc(-c3ccccc3)on2)C1 (configuration not stated)	none (no result: Mtb UGM inh, Mtb betalactam, Rv3671c protease)
Cc1ccc(-c2c(C(=O)N/N=C/c3cccs3)nnn2-c2nonc2N)cc1	none
CC(NCC(=O)NCC(=O)Nc1ccc(F)cc1)c1cccc(C(F)(F)F)c1 (configuration not stated)	none (no result: FadD28 FP inh)
CCCOc1ccc(C2C(=O)N(C3CCCCC3)CC(=O)N2CCC)cc1OC (configuration not stated)	FBA Mtb inh 31
COc1ccc(C=CC(=O)c2ccc(OC)c(OC)c2)cc1O	GDH-TPI counter 40.3 (no result: Mtb UGM inh, Mtb betalactam, Rv3671c protease)
COc1ccc2c(c1)CC/C(=C\c1ccc(OC)c(Cn3cccn3)c1)C2=O	GDH-TPI counter 38.3
Cc1c(NC(=S)N/N=C/c2cc([N+](=O)[O-])ccc2O)c(=O)n(-c2ccccc2)n1C	GDH-TPI counter 49
Cc1nn(-c2ccccn2)c2c1-c1nc(N3CCOCC3)ncc1CC2	FBA Mtb inh 113.7
N#Cc1c(C(F)(F)F)cc(-c2cccc(Cl)c2)[nH]c1=O	FBA Mtb inh 156
Cc1ccnc(NC(=O)/C=C/c2cccs2)c1	GDH-TPI counter 31
COCCn1c(C)cc2c(c1=O)C(c1ccco1)C(C#N)=C(N)O2 (configuration not stated)	FBA Mtb inh 49
CC(Oc1ccc(Cl)cc1)C(=O)Nc1ccc(S(=O)(=O)Nc2nccs2)cc1 (configuration not stated)	FBA Mtb inh 106.9
